Experimental data: ChEMBL document CHEMBL1157539, “Thousands of chemical starting points for antimalarial lead identification” (Nature, 2010)

tested on: Plasmodium falciparum; test: GSK_TCMDC: Inhibition of Plasmodium falciparum 3D7 in whole red blood cells, using parasite LDH activity as an index of growth. Test compounds present at 2uM; type: functional

| Compound | Inhibition |
| --- | --- |
| CCN(CC)CCCN1CCN(C(=O)c2cccc(-c3noc(C(F)(F)F)n3)c2)CC1 | 91% |
| COc1cccc(-c2ccc(NC(=O)C3CCCN(Cc4cccc(OC)c4O)C3)cc2)c1 (stereo unspecified) | 98% |
| Nc1ccc2nc(C=Cc3ccc(Cl)cc3)[nH]c2c1 | 91% |
| CCCCCCN1CCCN(Cc2ccc(C(=O)Nc3ccc(C(C)(C)C)cc3)cc2)CC1.O=C(O)C(F)(F)F | 100% |
| Cc1cccc2nc(-c3ccc(-c4cccc(CN5CCCCC5)c4)s3)[nH]c12.O=C(O)C(F)(F)F | 100% |
| CN(C)CCCNCc1ccc(-c2ccc(CNCCOc3ccccc3)cc2)cc1.O=C(O)C(F)(F)F | 100% |
| O=C(NCc1cccs1)[C@H](Cc1ccccc1)Nc1ccnc(NCCc2ccccc2)n1.O=C(O)C(F)(F)F | 85% |
| Cc1nnsc1C(=O)Nc1cccc(-c2ccc(-c3nc4cccc(C)c4[nH]3)s2)c1 | 100% |
| O=C(Nc1cccc(-c2cccc(-c3nc4cc(C(F)(F)F)ccc4[nH]3)c2)c1)c1cccnc1Cl | 95% |
| Cc1nc(N)nc(N)c1-c1ccc(Cl)c(Cl)c1 [METOPRINE] | 95% |
| COc1ccc(C(=O)C2CC2CN(C)CC(O)c2cc(C)c(OC)cc2C)cc1.O=C(O)C(F)(F)F (stereo unspecified) | 90% |
| CN1CC[C@@H](Oc2cc(C(=O)NCc3ccc(Cl)c(Cl)c3)ccc2C(F)(F)F)C1.Cl | 88% |
| O=C(/C=C/c1ccc(Cl)c(Cl)c1)NC1CCC(CN2CCC(c3cc4ccccc4[nH]3)CC2)CC1 (stereo unspecified) | 96% |
| O=C(Nc1ccc(Cl)c(C(F)(F)F)c1)N[C@H]1CCN(CCCCCNC(=O)C2CC2c2ccc(Cl)c(Cl)c2)C1 (stereo partly specified) | 94% |
| N#Cc1ccc(C=NNc2nc3ccccc3[nH]2)cc1 | 100% |
| O=C(NCCN1CCCCC1)c1ccc(CNC(=O)c2ccc(O)c(-c3cccc(C(F)(F)F)c3)c2)cc1 | 94% |
| CSc1nc2nc(C)c(Cc3cccc(F)c3)c(C)n2n1 | 87% |
| CCN1CCCC1CN(Cc1ccc(-c2ccc(C(F)(F)F)cc2)cc1)C(=O)Cn1c(CCc2cccc(F)c2F)nc(=O)c2ccccc21.O=C(O)C(O)C(O)C(=O)O (stereo unspecified) | 94% |
| O=C(Nc1ccc2c(c1)CCC2)c1ccc(N2CCN(c3ccncc3)CC2)cn1.O=C(O)C(F)(F)F | 99% |
| Cc1cccc2nc(-c3ccc(-c4ccc(C(=O)NCCN5CCCC5)cc4)cc3)[nH]c12 | 100% |
| CCN1CCN(c2cc(C)c3cc(NC(=O)c4ccc(OC)c([N+](=O)[O-])c4)ccc3n2)CC1 | 100% |
| CC(C)(C)OC(=O)NCc1ccc(Nc2nnc(-c3cccc(OCC(=O)NCc4cc(C(F)(F)F)cc(C(F)(F)F)c4)c3)o2)cc1 | 90% |
| Cl.N=C(N)Nc1nccc(NCc2ccccc2)n1 | 88% |
| O=C(O)C(F)(F)F.O=[N+]([O-])c1cccc(CNC2CCN(Cc3ccc4ccccc4c3)CC2)c1 | 100% |
| CCCCN1CCN(CCCCNc2c3ccccc3nc3ccccc23)CC1.Cl | 100% |
| CCOc1ccc2[nH]c(-c3ccccc3)cc(=NN=Cc3ccncc3)c2c1 | 100% |
